# Data taken from PubChem BioAssay (Tox21).
# Several values for one entry are separate records, joined by “and”; a condition that tells them apart may be missing. Identical values can stand only once. The source holds several records for some structures; these can differ, active in one and inactive in another. Activity calls are given as the source filed them. Entries that show only a call come without a potency. Unless noted, the call rests on the fitted dose curve; in most records, active means well fitted curve in the direction sought with a large enough effect in the repeat runs; inconclusive means weak or mixed curves; inactive means no such curve, though single readings can be large; an effect the other way counts as inactive or inconclusive.
# How the values were obtained:
# [1] = qHTS assay to identify small molecule antagonists of the thyroid receptor (TR) signaling pathway - cell viability counter screen (AID 743064); conditions: GH3.TRE-Luc viability, CellTiter-Fluor, 24 h; series mostly up to 70.3 µM; further: nearly all actives have a fitted effect of over 50% in size; further: potency means the concentration at half of the fitted maximal effect
# Outline: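 CellTiter-Fluor readout, 30 min at 37 °C/5% CO2, following 23.5 h incubation of GH3.TRE-Luc cells with test compound and 1 nM T3 (final).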
# [2] = qHTS assay to identify small molecule antagonists of the thyroid receptor (TR) signaling pathway (AID 743065); conditions: GH3.TRE-Luc, T3-stimulated luciferase inhibition, 23.5 h; series mostly up to 70.3 µM; further: nearly all actives have a fitted effect of over 55% in size; further: potency means the concentration at half of the fitted maximal effect
# Outline: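 GH3.TRE-Luc rat pituitary cells (two TREs driving luciferase) were dosed with compound, then stimulated with 1 nM T3 (final) for 23.5 h at 37 C. ONE-Glo luminescence was the read-out, with CellTiter-Fluor fluorescence as the cytotoxicity counter-screen.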
# [3] = system: thyroid hormone receptor (rat, GH3 cells); assay: qHTS assay to identify small molecule agonists of the thyroid receptor (TR) signaling pathway (AID 743066; calls by dose curve); conditions: GH3.TRE-Luc cells, TR agonist luciferase, 24 h; series mostly up to 83.9 µM
# [4] = target: Estrogen receptor (Homo sapiens) (UniProt P03372); assay: qHTS assay to identify small molecule antagonists of the estrogen receptor alpha (ER-alpha) signaling pathway (AID 743069; active means well fitted curve in the direction sought with a large enough effect in the signal ratio in the repeat runs, not every such curve was filed as active; inconclusive means weak or mixed curves, or effect the other way; inactive means no such curve, though single readings can be large or run the other way; the % refers to the signal ratio; further: potency means the concentration at half of the fitted maximal effect); conditions: HEK293 ER-alpha-UAS-bla, beta-lactamase ratio, antagonist mode; series mostly up to 69.4 µM
# Outline: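 Reporter cells (ER-alpha-bla, HEK293 background) are conditioned overnight in stripped-serum medium (2% charcoal-stripped FBS). Compound and 17beta-estradiol exposure runs 18 hr at 37C, 5% CO2.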
# [5] = qHTS assay to identify small molecule antagonists of the estrogen receptor alpha (ER-alpha) signaling pathway - cell viability counter screen (AID 743074; calls by dose curve;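 further: HEK293 cells carrying ER-alpha-UAS-bla reporter stimulated with 17beta-estradiol; nearly all actives have a fitted effect of over 45% in size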; further: potency means the concentration at half of the fitted maximal effect); conditions: ERalpha-bla HEK293 viability, CellTiter-Glo luminescence, 18 h; series mostly up to 69.4 µM
# [6] = qHTS assay to identify small molecule antagonists of the estrogen receptor alpha (ER-alpha) signaling pathway using the BG1 cell line (AID 743080; calls by dose curve;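 further: BG1 cells stimulated with 17beta-estradiol alongside compound; nearly all actives have a fitted effect of over 25% in size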; further: potency means the concentration at half of the fitted maximal effect); conditions: BG1Luc4E2 ERE-luciferase antagonist mode, luminescence; series mostly up to 70.3 µM
# Outline: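 Seeding, 24 h rest, compound transfer from DMSO, 17beta-estradiol addition, 21.5 h incubation, CellTiter-Fluor (30 min, 37 C), then ONE-Glo (30 min, room temperature): this sequence was run on BG1-Luc-4E2 reporter cells.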
# [7] = qHTS assay to identify small molecule antagonists of the estrogen receptor alpha (ER-alpha) signaling pathway using the BG1 cell line - cell viability counter screen (AID 743081); conditions: BG1Luc4E2 viability, CellTiter-Fluor, 22 h; series mostly up to 70.3 µM;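 further: compound given together with 17beta-estradiol as the ER stimulus; nearly all actives have a fitted effect of over 45% in size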; further: potency means the concentration at half of the fitted maximal effect
# Aromatase (Homo sapiens) = Aromatase (Homo sapiens) (UniProt P11511); assay: qHTS assay to identify aromatase inhibitors (AID 743083); conditions: MCF-7 aro ERE, testosterone-driven ERE luciferase, 24 h; series mostly up to 70.3 µM; further: nearly all actives have a fitted effect of over 55% in size; further: potency means the concentration at half of the fitted maximal effect
# [8] = target: Estrogen receptor (Homo sapiens) (UniProt P03372); assay: qHTS assay to identify small molecule agonists of the estrogen receptor alpha (ER-alpha) signaling pathway (AID 743075; calls by dose curve;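 further: HEK293 GripTite cells with ER-alpha and UAS-driven beta-lactamase reporter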; further: potency means the concentration at half of the fitted maximal effect); conditions: HEK293 ER-alpha-UAS-bla, beta-lactamase FRET ratio, 18 h; series mostly up to 70.1 µM
# [9] = target: Estrogen receptor (Homo sapiens) (UniProt P03372); assay: qHTS assay to identify small molecule agonists of the estrogen receptor alpha (ER-alpha) signaling pathway using the BG1 cell line (AID 743079); conditions: BG1Luc4E2 cells, ERE-luciferase agonist, 22 h; series mostly up to 70.3 µM; further: nearly all actives have a fitted effect of over 20% in size
# Chain of Aromatase (Homo sapiens) (P11511 whole entry, looked up): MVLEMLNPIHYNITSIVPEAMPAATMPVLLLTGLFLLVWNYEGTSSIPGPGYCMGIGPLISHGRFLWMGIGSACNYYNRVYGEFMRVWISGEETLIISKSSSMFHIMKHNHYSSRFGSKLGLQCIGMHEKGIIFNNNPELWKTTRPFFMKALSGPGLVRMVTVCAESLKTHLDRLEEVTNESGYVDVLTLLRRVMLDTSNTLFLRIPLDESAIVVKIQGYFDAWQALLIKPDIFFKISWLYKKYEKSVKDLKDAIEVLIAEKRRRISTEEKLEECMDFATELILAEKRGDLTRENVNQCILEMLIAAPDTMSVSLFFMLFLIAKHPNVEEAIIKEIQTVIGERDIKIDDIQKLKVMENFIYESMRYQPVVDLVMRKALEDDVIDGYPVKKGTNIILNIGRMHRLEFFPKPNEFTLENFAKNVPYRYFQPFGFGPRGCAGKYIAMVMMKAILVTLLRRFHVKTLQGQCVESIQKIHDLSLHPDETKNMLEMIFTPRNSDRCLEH
# Chain of Estrogen receptor (Homo sapiens) (P03372 whole entry, looked up): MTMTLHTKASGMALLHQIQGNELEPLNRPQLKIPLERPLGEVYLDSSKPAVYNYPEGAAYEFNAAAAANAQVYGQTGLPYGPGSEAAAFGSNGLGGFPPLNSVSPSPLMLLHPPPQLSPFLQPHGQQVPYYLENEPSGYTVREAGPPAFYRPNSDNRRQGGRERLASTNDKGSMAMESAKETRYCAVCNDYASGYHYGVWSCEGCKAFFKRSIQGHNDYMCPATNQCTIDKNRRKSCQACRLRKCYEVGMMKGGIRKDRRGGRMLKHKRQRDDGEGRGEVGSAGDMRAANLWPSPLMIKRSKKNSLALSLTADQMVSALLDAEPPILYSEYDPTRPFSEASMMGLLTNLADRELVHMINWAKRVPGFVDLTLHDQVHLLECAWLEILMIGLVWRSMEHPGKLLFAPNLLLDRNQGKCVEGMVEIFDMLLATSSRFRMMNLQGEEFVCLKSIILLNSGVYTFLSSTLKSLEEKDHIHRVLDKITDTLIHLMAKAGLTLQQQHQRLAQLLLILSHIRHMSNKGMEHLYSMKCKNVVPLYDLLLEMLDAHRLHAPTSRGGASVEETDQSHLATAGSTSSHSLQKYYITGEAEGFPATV
structure (smiles),measurement,setting,value
CCCCCCCC,Potency,[1],inactive
same,Potency,[2],inactive
same,outcome,[3],inactive
same,Potency,[4],inactive
same,Potency,[5],inactive
same,Potency,[6],inactive
same,Potency,[7],inactive
same,Potency,Aromatase (Homo sapiens),inactive
NC[C@H]1O[C@H](O[C@H]2[C@H](O[C@@H]3O[C@H](CO)[C@@H](O)[C@H]3O)C(O)[C@H](N)C[C@@H]2N)[C@H](N)[C@@H](O)[C@@H]1O (stereo not given in full),Potency,[1],inactive
same,Potency,[2],inactive
same,outcome,[3],inactive
same,Potency,[5],inactive
same,Potency,[7],inactive
same,Potency,Aromatase (Homo sapiens),inactive
CC(=O)Oc1cc2c(s1)CCN(C(C(=O)C1CC1)c1ccccc1F)C2 (stereo not given),Potency,[1],inactive
same,Potency,[2],inactive
same,outcome,[3],inactive
same,Potency,[4],inactive
same,Potency,[8],inactive
same,Potency,[9],inactive
same,Potency,[6],inactive
same,Potency,[7],inactive
same,Potency,Aromatase (Homo sapiens),inactive
CCCCCCC1CCCC(=O)O1 (stereo not given),Potency,[1],inactive
same,Potency,[2],inactive
same,outcome,[3],inactive
same,Potency,[5],inactive
same,Potency,[7],inactive
CCCCCCCC/C=C\CCCCCCCCN,Potency,[1],inactive
same,outcome,[3],inactive
same,Potency,[4],inactive
same,Potency,[5],inactive
same,Potency,[8],inactive
same,Potency,[9],inactive
same,Potency,[6],inactive
same,Potency,[7],inactive
same,Potency,Aromatase (Homo sapiens),inactive
C[C@H]1NCc2cc(-c3ccc4c(=O)c(C(=O)O)cn(C5CC5)c4c3OC(F)F)ccc21,Potency,[1],inactive
same,outcome,[3],inactive
same,Potency,[4],inactive
same,Potency,[8],inactive
same,Potency,[9],inactive
same,Potency,[6],inactive
same,Potency,[7],inactive
same,Potency,Aromatase (Homo sapiens),inactive
CCc1ccc(Br)cc1,Potency,[1],inactive
same,outcome,[3],inactive
same,Potency,[4],inactive
same,Potency,[5],inactive
same,Potency,[8],inactive
same,Potency,[6],inactive
same,Potency,[7],inactive
same,Potency,Aromatase (Homo sapiens),inactive
C=Cc1ccccc1C=C,Potency,[1],inactive
same,outcome,[3],inactive
same,Potency,[4],inactive
same,Potency,[8],inactive
same,Potency,[9],inactive
same,Potency,[6],inactive
same,Potency,[7],inactive
same,Potency,Aromatase (Homo sapiens),inactive
CC(C)(C)c1ccc(C(O)CCCN2CCC(C(O)(c3ccccc3)c3ccccc3)CC2)cc1 (stereo not given),Potency,[1],inactive and 5.96 µM (active)
same,outcome,[3],inactive
same,Potency,[4],inactive
same,Potency,[5],inactive
same,Potency,[8],inactive
same,Potency,[9],inactive
same,Potency,[6],inactive
same,Potency,[7],inactive
same,Potency,Aromatase (Homo sapiens),inactive and 29.8 µM (active)
CC[N+](CC)(CC)CCOc1ccc(/C=C/c2ccccc2)cc1,Potency,[1],inactive
same,outcome,[3],inactive
same,Potency,[4],5.35 µM [inconclusive] (active)
same,Potency,[5],inactive
same,Potency,[8],inactive
same,Potency,[6],29.8 µM (active)
same,Potency,[7],inactive
same,Potency,Aromatase (Homo sapiens),29.8 µM (active)
CCCCCCCCCCCCCC[N+](C)(C)Cc1ccccc1,Potency,[1],11.9 µM (active) and 13.9 µM (active)
same,outcome,[3],inactive
same,Potency,[5],21.3 µM (active) and 22.2 µM (active)
same,Potency,[8],inactive
same,Potency,[6],26.6 µM (active)
same,Potency,[7],inactive
same,Potency,Aromatase (Homo sapiens),29.8 µM (active) and 13.9 µM (active)
O=c1c(O)c(-c2ccc(O)cc2O)oc2cc(O)cc(O)c12,Potency,[1],inactive
same,outcome,[3],inactive
same,Potency,[5],inactive
same,Potency,[8],inactive
same,Potency,[6],inactive
same,Potency,[7],inactive
same,Potency,Aromatase (Homo sapiens),inactive
O=C(O)c1cc(O)c2ccccc2c1O,Potency,[1],9.69 µM (active)
same,outcome,[3],inactive
same,Potency,[5],inactive
same,Potency,[8],inactive
same,Potency,Aromatase (Homo sapiens),9.69 µM (active)
CC(=O)CC(=O)Nc1ccc(S(=O)(=O)O)cc1,Potency,[1],inactive
same,outcome,[3],inactive
same,Potency,[4],inactive
same,Potency,[5],inactive
same,Potency,[8],inactive
same,Potency,[9],inactive
same,Potency,[6],inactive
same,Potency,[7],inactive
same,Potency,Aromatase (Homo sapiens),inactive
CC(C(=O)O)c1ccc2c(c1)[nH]c1ccc(Cl)cc12 (stereo not given),Potency,[1],inactive
same,outcome,[3],inactive
same,Potency,[4],inactive
same,Potency,[5],inactive
same,Potency,[8],inactive
same,Potency,[9],inactive
same,Potency,[6],inactive
same,Potency,[7],inactive
same,Potency,Aromatase (Homo sapiens),inactive
CN1CCC[C@@H]1CCO[C@](C)(c1ccccc1)c1ccc(Cl)cc1,Potency,[1],23.7 µM (active)
same,Potency,[2],26.6 µM (active)
same,Potency,[5],inactive
same,Potency,[7],inactive
CC(C)(C)CC(C)(C)c1ccc(Nc2ccc(C(C)(C)CC(C)(C)C)cc2)cc1,"activity change, negative = cytotoxic",[1],10.6% [at 8.44 µM] (inactive)
same,activation,[3],1.29% [at 8.08 µM] (inactive)
same,"activity, negative = inhibition",[4],-8.94% [at 6.71 µM] (inactive)
same,"activity, negative = cytotoxicity",[5],-17.2% [at 6.72 µM] (inactive)
same,activation,[8],-3.98% [at 6.71 µM] (inactive)
same,activation,[9],-8.83% [at 8.47 µM] (inactive)
same,"activity change, negative = inhibition",[6],1.65% [at 8.47 µM] (inactive)
same,"activity change, negative = cytotoxicity",[7],8.25% [at 8.47 µM] (inactive)
same,"activity, negative = inhibition",Aromatase (Homo sapiens),-0.995% [at 8.47 µM] (inactive)
Cc1cc(C(C)(C)C)c(O)c(C)c1Cn1c(=O)n(Cc2c(C)cc(C(C)(C)C)c(O)c2C)c(=O)n(Cc2c(C)cc(C(C)(C)C)c(O)c2C)c1=O,Potency,[1],inactive
same,outcome,[3],inactive
same,Potency,[4],17.4 µM [inconclusive] (active)
same,Potency,[5],inactive
same,Potency,[8],inactive
same,Potency,[9],inactive
same,Potency,[6],inactive
same,Potency,[7],inactive
CN(C)Cc1ccccc1O,Potency,[1],inactive
same,outcome,[3],inactive
same,Potency,[4],inactive
same,Potency,[5],inactive
same,Potency,[8],inactive
same,Potency,[9],inactive
same,Potency,[6],inactive
same,Potency,[7],inactive
same,Potency,Aromatase (Homo sapiens),inactive
COc1cc(S(=O)(=O)O)c(C)cc1N=Nc1c(O)ccc2cc(S(=O)(=O)O)ccc12,Potency,[1],30.6 µM (active)
same,outcome,[3],inactive
same,Potency,[4],inactive
same,Potency,[5],inactive
same,Potency,[8],inactive
same,Potency,[7],30.6 µM (active)
C=C(CC)C(=O)c1ccc(OCC(=O)O)c(Cl)c1Cl,Potency,[1],68.1 µM (active)
same,outcome,[3],inactive
same,Potency,[4],inactive
same,Potency,[5],inactive
same,Potency,[8],inactive and 68.7 µM [fluorescent] (active)
same,Potency,[9],inactive
same,Potency,[7],inactive
same,Potency,Aromatase (Homo sapiens),inactive
CCCCCCCCCCC[C@@H](C[C@@H]1OC(=O)[C@H]1CCCCCC)OC(=O)[C@H](CC(C)C)NC=O,Potency,[1],inactive
same,outcome,[3],inactive
same,Potency,[5],inactive
same,Potency,[8],inactive
same,Potency,[9],inactive
same,Potency,[6],inactive
same,Potency,Aromatase (Homo sapiens),inactive
CCN1C(=O)c2ccccc2C1Nc1ccc(OCCN2CCCCC2)cc1 (stereo not given),Potency,[1],inactive
same,outcome,[3],inactive
same,Potency,[4],inactive
same,Potency,[5],inactive
same,Potency,[8],inactive
same,Potency,[9],inactive
same,Potency,[6],inactive
same,Potency,Aromatase (Homo sapiens),inactive
CN1CCN2c3ccccc3Cc3ccccc3C2C1 (stereo not given),Potency,[1],26.6 µM (active)
same,Potency,[2],23.7 µM (active)
same,Potency,[5],23.9 µM (active)
same,Potency,[8],inactive
same,Potency,[7],26.6 µM (active)
same,Potency,Aromatase (Homo sapiens),inactive
